From PubChem BioAssay
For some assays here: Results with a measured potency or affinity are listed apart. Active and inactive are the calls of the source. Unless noted, no rule for the calls is given here.

Assays:
[1] = antimalarial activity against Dd2 strain (AID 2302;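 active = growth inhibition above 50% at the single 2 µM test dose, taken to imply half-maximal potency below 2 µM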;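 also: 0% = DMSO untreated growth and 100% = chloroquine plus artemisinin killed control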); conditions: P. falciparum Dd2 in RBCs, LDH growth readout, 72 h; at 2 µM; stronger effect = higher value
[2] = human hepatoma cell viability loss – ATP luminescence, cytotoxicity control for P. falciparum antimalarial project, primary screen (AID 2303;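 active = inhibition above 50%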;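 also: 0% = DMSO wells and 100% = digitonin-killed cells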); conditions: HepG2 viability, 24-48 h, at 10 µM, stronger effect = higher value
[3] = target: L-lactate dehydrogenase (Plasmodium falciparum (isolate CDC / Honduras)) (UniProt Q27743); test: PfLDH activity inhibition – cell lysate, 3D7 strain, counter-screen for P. falciparum growth inhibition project (AID 2304);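 also: 0% = vehicle and 100% = reference inhibitor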; conditions: P. falciparum 3D7 crude extract, LDH APAD/NBT absorbance; at 2 µM; stronger effect = higher value
[4] = inhibition of 3D7 malaria parasite growth – strain 3D7 (AID 2306);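 also: 0% = DMSO wells and 100% = chloroquine plus artemisinin control wells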; conditions: P. falciparum 3D7 erythrocytic growth, LDH absorbance, 72 h; at 2 µM; stronger effect = higher value
[5] = target: Calcium-dependent protein kinase 1 (Plasmodium falciparum (isolate 3D7)) (UniProt P62344); test: PfCDPK1 kinase inhibitors, biochemical, TCAMS library (AID 1159585; cut-off not given, nearly all actives have IC50 up to about 0.98 µM;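 also: inhibitors leave more ATP so luminescence rises with inhibition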); conditions: recombinant PfCDPK1, Kinase-Glo ATP depletion luminescence
[6] = target: Plasmodium falciparum protein kinase 6 (PK6, PF3D7_1337100) (UniProt Q8IDW1); test: PfPK6 kinase inhibitors, biochemical, TCAMS library (AID 1159586); conditions: recombinant PfPK6, Kinase-Glo ATP depletion luminescence
[7] = target: Protein kinase 7 (PK7), Plasmodium falciparum 3D7 (PF3D7_0213400) (UniProt Q7YTF7); test: inhibition of Plasmodium PK7 catalytic activity – biochemical, TCAMS antimalarial set, Kinase-Glo luminescence (AID 1159587); conditions: recombinant PfPK7, Kinase-Glo ATP depletion luminescence
[8] = target: Calcium-dependent protein kinase 4 (Plasmodium falciparum (isolate 3D7)) (UniProt Q8IBS5); test: PfCDPK4 kinase inhibitors, biochemical, TCAMS library (AID 1159588; cut-off not given, nearly all actives have IC50 up to about 0.91 µM); conditions: recombinant PfCDPK4, Kinase-Glo ATP depletion luminescence
Calcium-dependent protein kinase 4 (Plasmodium falciparum (isolate 3D7)), sequence (Q8IBS5 whole entry, looked up): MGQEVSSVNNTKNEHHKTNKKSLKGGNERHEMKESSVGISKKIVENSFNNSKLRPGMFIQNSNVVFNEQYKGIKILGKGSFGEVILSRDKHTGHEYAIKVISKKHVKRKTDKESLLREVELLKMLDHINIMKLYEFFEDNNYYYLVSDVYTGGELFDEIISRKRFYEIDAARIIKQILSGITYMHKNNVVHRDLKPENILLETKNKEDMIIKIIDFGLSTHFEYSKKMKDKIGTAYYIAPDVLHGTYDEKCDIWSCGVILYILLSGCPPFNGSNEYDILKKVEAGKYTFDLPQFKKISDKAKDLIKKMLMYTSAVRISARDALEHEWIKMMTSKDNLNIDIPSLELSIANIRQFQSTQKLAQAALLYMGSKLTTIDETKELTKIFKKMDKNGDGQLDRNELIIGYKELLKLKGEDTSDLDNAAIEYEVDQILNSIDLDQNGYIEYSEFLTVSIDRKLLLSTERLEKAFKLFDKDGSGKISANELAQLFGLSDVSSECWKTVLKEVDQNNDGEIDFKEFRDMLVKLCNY

Protein kinase 7 (PK7), Plasmodium falciparum 3D7 (PF3D7_0213400), sequence (Q7YTF7 1-343): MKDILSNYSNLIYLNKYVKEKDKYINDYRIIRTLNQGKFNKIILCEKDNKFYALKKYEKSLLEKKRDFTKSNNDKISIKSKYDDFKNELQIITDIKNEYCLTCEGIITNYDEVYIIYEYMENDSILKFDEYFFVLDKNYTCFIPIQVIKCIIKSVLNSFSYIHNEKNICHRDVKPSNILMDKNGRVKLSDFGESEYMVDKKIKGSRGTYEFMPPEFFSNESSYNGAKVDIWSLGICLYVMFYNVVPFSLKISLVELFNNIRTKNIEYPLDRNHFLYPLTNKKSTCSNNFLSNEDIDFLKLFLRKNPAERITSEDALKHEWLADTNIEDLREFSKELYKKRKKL
Calcium-dependent protein kinase 1 (Plasmodium falciparum (isolate 3D7)), sequence (P62344 whole entry, looked up): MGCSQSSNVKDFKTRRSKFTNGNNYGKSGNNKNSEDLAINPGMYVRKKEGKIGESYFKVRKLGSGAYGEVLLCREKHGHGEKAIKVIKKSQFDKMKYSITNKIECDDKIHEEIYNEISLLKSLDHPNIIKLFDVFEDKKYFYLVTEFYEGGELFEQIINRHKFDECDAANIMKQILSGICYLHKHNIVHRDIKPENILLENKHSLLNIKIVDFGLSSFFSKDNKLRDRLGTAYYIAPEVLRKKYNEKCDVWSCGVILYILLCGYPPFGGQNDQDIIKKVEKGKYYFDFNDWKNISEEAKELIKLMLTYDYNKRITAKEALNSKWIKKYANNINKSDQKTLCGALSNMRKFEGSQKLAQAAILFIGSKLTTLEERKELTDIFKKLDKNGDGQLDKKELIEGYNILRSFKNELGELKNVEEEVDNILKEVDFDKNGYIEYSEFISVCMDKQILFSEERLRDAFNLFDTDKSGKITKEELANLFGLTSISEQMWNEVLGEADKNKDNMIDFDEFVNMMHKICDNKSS
L-lactate dehydrogenase (Plasmodium falciparum (isolate CDC / Honduras)), sequence (Q27743 whole entry, looked up): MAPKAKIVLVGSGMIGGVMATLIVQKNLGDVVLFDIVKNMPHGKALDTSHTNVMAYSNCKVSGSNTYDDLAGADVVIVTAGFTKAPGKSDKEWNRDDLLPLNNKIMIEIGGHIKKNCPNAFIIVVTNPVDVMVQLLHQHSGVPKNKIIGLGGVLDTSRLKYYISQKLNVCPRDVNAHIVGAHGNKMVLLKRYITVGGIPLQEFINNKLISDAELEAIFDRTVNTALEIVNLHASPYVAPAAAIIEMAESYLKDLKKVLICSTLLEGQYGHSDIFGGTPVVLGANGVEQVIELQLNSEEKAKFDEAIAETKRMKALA
Plasmodium falciparum protein kinase 6 (PK6, PF3D7_1337100), sequence (Q8IDW1 1-305): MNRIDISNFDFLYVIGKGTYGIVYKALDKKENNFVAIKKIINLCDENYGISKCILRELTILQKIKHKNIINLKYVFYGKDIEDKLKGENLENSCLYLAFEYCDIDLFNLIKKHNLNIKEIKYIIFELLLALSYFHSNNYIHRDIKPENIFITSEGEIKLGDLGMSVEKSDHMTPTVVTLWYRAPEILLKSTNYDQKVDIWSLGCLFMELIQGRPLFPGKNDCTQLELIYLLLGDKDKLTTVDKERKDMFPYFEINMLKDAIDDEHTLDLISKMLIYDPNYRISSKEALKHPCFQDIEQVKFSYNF

COc1ccc2nccc([C@@H](O)CN3CCC(NCCNc4ccccn4)CC3)c2c1
active: growth inhibition [4] 101%
inactive: growth inhibition [1] 14% | inhibition [2] 18% | inhibition [3] -4% | outcome [5] | outcome [6] | outcome [7] | outcome [8]

CS(=O)(=O)NCCCNCc1ccc(-c2cccc(-c3nc4ccc(C(F)(F)F)cc4[nH]3)c2)cc1
inactive: inhibition [2] 17% | inhibition [3] 1% | outcome [5] | outcome [6] | outcome [7] | outcome [8]
active: growth inhibition [1] 83% | growth inhibition [4] 100%

CN(C)CCNCc1ccc(-c2ccc(-c3nc4ccc(F)cc4[nH]3)cc2)cc1
inactive: inhibition [2] 8% | inhibition [3] -4% | outcome [5] | outcome [6] | outcome [7] | outcome [8]
active: growth inhibition [1] 99% | growth inhibition [4] 101%

O=C(Nc1cccc(Cl)c1)N(CCCn1ccnc1)Cc1csc(-c2ccc(CNCc3ccccc3)cc2)n1
active: growth inhibition [4] 102%
inactive: growth inhibition [1] 45% | inhibition [2] 11% | inhibition [3] 4% | outcome [5] | outcome [6] | outcome [7] | outcome [8]

CCOc1cc(C(=O)Nc2ccccc2N2CCN(S(C)(=O)=O)CC2)cc(OCC)c1OCC
inactive: inhibition [2] -1% | inhibition [3] -2% | outcome [5] | outcome [6] | outcome [7] | outcome [8]
active: growth inhibition [1] 80% | growth inhibition [4] 91%

Cc1ccc(Nc2nccc(NCC(O)c3ccc(C(F)(F)F)cc3)n2)cc1 (stereo not given)
active: growth inhibition [1] 100% | inhibition [2] 53% | growth inhibition [4] 100%
inactive: inhibition [3] -7% | outcome [5] | outcome [6] | outcome [7] | outcome [8]

CSC1=NC(=Nc2c(C)cccc2C)C2(CCCCC2)N1c1ccccc1Cl
active: growth inhibition [1] 57% | growth inhibition [4] 95%
inactive: inhibition [2] 22% | inhibition [3] -6% | outcome [5] | outcome [6] | outcome [7] | outcome [8]

CCN(CC)CCN(Cc1ccc(-c2ccc(C(F)(F)F)cc2)cc1)C(=O)Cn1cc(Cc2cnn(C)c2)c(=O)nc1/C=C/c1ccc(F)cc1
inactive: inhibition [2] 6% | inhibition [3] 3% | outcome [5] | outcome [6] | outcome [7] | outcome [8]
active: growth inhibition [1] 91% | growth inhibition [4] 96%

O=C(NC1CCC1)C1CCN(C(c2ccccc2)c2cc(F)cc(F)c2)CC1 (stereo not given)
active: growth inhibition [1] 72% | growth inhibition [4] 94%
inactive: inhibition [2] 0% | inhibition [3] -2% | outcome [5] | outcome [6] | outcome [7] | outcome [8]

CC(C)(C)CCN1CCC(CNC(=O)c2cc(-c3cccc(C(F)(F)F)c3)cs2)C1 (stereo not given)
inactive: growth inhibition [1] 13% | inhibition [2] 47% | inhibition [3] -1% | outcome [5] | outcome [6] | outcome [7] | outcome [8]
active: growth inhibition [4] 93%

CN(C)CCOc1cc(NC(=O)Nc2ccc3c(c2)CCCC3=O)ccc1I
active: growth inhibition [4] 94%
inactive: growth inhibition [1] 31% | inhibition [2] 29% | inhibition [3] -5% | outcome [5] | outcome [6] | outcome [7] | outcome [8]

OC1(Cc2ccccc2)CCN(Cc2cccc(-c3c[nH]c4nc(NC5CCCC5)ncc34)c2)CC1
inactive: growth inhibition [1] 35% | inhibition [2] 45% | inhibition [3] 4% | outcome [5] | outcome [6] | outcome [7] | outcome [8]
active: growth inhibition [4] 96%

OCCCCCCN=Cc1[nH]c(=S)sc1O
inactive: growth inhibition [1] 1% | inhibition [2] 7% | inhibition [3] 4% | outcome [5] | outcome [6] | outcome [7] | outcome [8]
active: growth inhibition [4] 91%

COc1ccc(CCNCCCCCCNCCc2ccc(Cl)c(Cl)c2)cc1OC
inactive: growth inhibition [1] 10% | inhibition [3] -1% | outcome [5] | outcome [6] | outcome [7] | outcome [8]
active: inhibition [2] 59% | growth inhibition [4] 101%

Cc1cc(OCCCN2CCCCC2)ccc1NC(=O)COc1ccc(Cl)cc1C(=O)c1cc(Cl)cc(C#N)c1
active: growth inhibition [4] 93%
inactive: growth inhibition [1] 16% | inhibition [2] 28% | inhibition [3] -8% | outcome [5] | outcome [6] | outcome [7] | outcome [8]

CSCCCN1CCC(O)(c2ccc3oc(C(=O)Nc4ccc5sc(C)nc5c4)cc3c2)CC1
inactive: inhibition [2] 10% | inhibition [3] 4% | outcome [5] | outcome [6] | outcome [7] | outcome [8]
active: growth inhibition [1] 69% | growth inhibition [4] 101%

O=S(=O)(Nc1cccc(F)c1CNCc1ccccn1)c1ccc(Cl)c(Cl)c1
inactive: growth inhibition [1] 34% | inhibition [2] 45% | inhibition [3] -5% | outcome [5] | outcome [6] | outcome [7] | outcome [8]
active: growth inhibition [4] 92%

CN1CCC(NCc2cccc(-c3ccc(S(=O)(=O)NCCc4ccccn4)cc3)c2)CC1
active: growth inhibition [4] 95%
inactive: growth inhibition [1] 1% | inhibition [2] 10% | inhibition [3] -1% | outcome [5] | outcome [6] | outcome [7] | outcome [8]

CCC(C)NC(=O)CN1CN(c2ccccc2)C2(CCN(C(=O)c3ccc(-c4ccccc4)cc3)CC2)C1=O (stereo not given)
active: growth inhibition [1] 100% | growth inhibition [4] 100%
inactive: inhibition [2] -1% | inhibition [3] -2% | outcome [5] | outcome [6] | outcome [7] | outcome [8]

O=C(Nc1ccc(Br)cc1)N(CCN1CCOCC1)CC(O)COCc1ccc(Cl)c(Cl)c1 (stereo not given)
inactive: inhibition [2] 16% | inhibition [3] -5% | outcome [5] | outcome [6] | outcome [7] | outcome [8]
active: growth inhibition [1] 52% | growth inhibition [4] 94%

CC(C)c1cc(Oc2c(I)cc(CCN=C(N)N)cc2I)ccc1O
active: growth inhibition [1] 54% | growth inhibition [4] 98%
inactive: inhibition [2] 19% | inhibition [3] 3% | outcome [5] | outcome [6] | outcome [7] | outcome [8]

N#Cc1ccc(C2CCN(CC[C@H](N)Cc3ccc(Cl)s3)CC2)cc1
active: growth inhibition [4] 92%
inactive: growth inhibition [1] 30% | inhibition [2] 31% | inhibition [3] 6% | outcome [5] | outcome [6] | outcome [7] | outcome [8]

CC(C)C[C@@H]1C(=O)N[C@H](C2Cc3ccccc3C2)C(=O)N1[C@@H](C(=O)O)c1ccc(F)cc1F
active: growth inhibition [4] 98%
inactive: growth inhibition [1] -2% | inhibition [2] 10% | inhibition [3] -1% | outcome [5] | outcome [6] | outcome [7] | outcome [8]

CC(C)CNCc1cccc(-c2cccc(CNC3CCN(Cc4ccccc4)CC3)c2)c1
active: growth inhibition [1] 99% | growth inhibition [4] 102%
inactive: inhibition [2] 32% | inhibition [3] -2% | outcome [5] | outcome [6] | outcome [7] | outcome [8]

CCCCCCC(C)c1cc(O)c2c(c1)OC(=O)CC2(CC)c1ccccn1 (stereo not given)
active: growth inhibition [4] 100%
inactive: growth inhibition [1] -2% | inhibition [2] 15% | inhibition [3] -2% | outcome [5] | outcome [6] | outcome [7] | outcome [8]

O=C(Nc1ccnc(-c2cccnc2)n1)c1cc(C(F)(F)F)cc(C(F)(F)F)c1
active: growth inhibition [4] 95%
inactive: growth inhibition [1] 12% | inhibition [2] 22% | inhibition [3] -4% | outcome [5] | outcome [6] | outcome [7] | outcome [8]

CN=C(NO)NCCN(C)C
inactive: growth inhibition [1] -5% | inhibition [2] -1% | inhibition [3] -2% | outcome [5] | outcome [6] | outcome [7] | outcome [8]
active: growth inhibition [4] 88%

COc1c(C=NNc2nc(Nc3ccccc3)nc(Nc3ccccc3)n2)ccc(Br)c1O
active: inhibition [2] 63% | growth inhibition [4] 98%
inactive: growth inhibition [1] 37% | inhibition [3] 5% | outcome [5] | outcome [6] | outcome [7] | outcome [8]

CCN1CCC(N(Cc2ccc(-c3ccc(C(F)(F)F)cc3)cc2)C(=O)Cn2c(CCc3cccc(F)c3F)cc(=O)c3cn(C)nc32)CC1
inactive: inhibition [2] 27% | inhibition [3] 2% | outcome [5] | outcome [6] | outcome [7] | outcome [8]
active: growth inhibition [1] 87% | growth inhibition [4] 95%

CC1CN(S(=O)(=O)c2ccc(NC(=O)c3cc(-c4ccccc4O)n[nH]3)cc2)CC(C)O1 (stereo not given)
active: growth inhibition [1] 93% | growth inhibition [4] 97%
inactive: inhibition [2] 21% | inhibition [3] 1% | outcome [5] | outcome [6] | outcome [7] | outcome [8]

Cc1nc2c(-n3cc(Cn4ccnc4)c4ccccc43)ncnc2n1-c1ccc(Cl)cc1Cl
inactive: growth inhibition [1] 29% | inhibition [2] 16% | inhibition [3] -5% | outcome [5] | outcome [6] | outcome [7] | outcome [8]
active: growth inhibition [4] 89%

O=C(NCc1cccc(Cl)c1)c1ccc(CNC2CCN(Cc3ccccc3)CC2)cc1
active: growth inhibition [1] 50% | growth inhibition [4] 100%
inactive: inhibition [2] 13% | inhibition [3] 5% | outcome [5] | outcome [6] | outcome [7] | outcome [8]

CSC1=NC(=Nc2c(C)cccc2C)C2(CCC(C(C)(C)C)CC2)N1c1ccc(O)cc1 (stereo not given)
inactive: inhibition [2] 5% | inhibition [3] 1% | outcome [5] | outcome [6] | outcome [7] | outcome [8]
active: growth inhibition [1] 93% | growth inhibition [4] 97%

O=C(/C=C/c1ccc(Cl)c(Cl)c1)NCCCCCN1CCC(CCNC(=O)Cc2ccc(Cl)cc2)CC1
active: growth inhibition [4] 83%
inactive: growth inhibition [1] 0% | inhibition [2] 45% | inhibition [3] -8% | outcome [5] | outcome [6] | outcome [7] | outcome [8]

O=C(/C=C/c1ccc(Cl)c(Cl)c1)NCCCCCN1CCC(NC(=O)Nc2ccccc2F)CC1
active: growth inhibition [4] 95%
inactive: growth inhibition [1] 25% | inhibition [2] 14% | inhibition [3] -5% | outcome [5] | outcome [6] | outcome [7] | outcome [8]

O=C(O)Cc1ccc(-c2c[nH]c3ncc(-c4cccc5ncccc45)cc23)cc1
inactive: growth inhibition [1] 0% | inhibition [2] 7% | inhibition [3] 1% | outcome [5] | outcome [6] | outcome [7] | outcome [8]
active: growth inhibition [4] 95%

CS(=O)(=O)c1ccc(CCNCc2ccc(-c3ccc(CNC4CCN(Cc5ccccc5)CC4)cc3)nc2)cc1
active: growth inhibition [1] 100% | growth inhibition [4] 101%
inactive: inhibition [2] 32% | inhibition [3] 3% | outcome [5] | outcome [6] | outcome [7] | outcome [8]

Cc1cc(NCCc2ccccc2)nc(/N=C(\N)Nc2ccccc2Cl)n1
inactive: growth inhibition [1] 7% | inhibition [2] 20% | inhibition [3] -8% | outcome [5] | outcome [6] | outcome [7] | outcome [8]
active: growth inhibition [4] 100%

Cc1cccc2[nH]c(-c3ccc(-c4cccc(NC(=O)c5cnccc5C(F)(F)F)c4)cc3)nc12
inactive: growth inhibition [1] 13% | inhibition [2] 25% | inhibition [3] 0% | outcome [5] | outcome [6] | outcome [7] | outcome [8]
active: growth inhibition [4] 84%

Nc1cc(-c2ccc3c(N)nccc3c2)ccc1Cl
active: growth inhibition [4] 91%
inactive: growth inhibition [1] 4% | inhibition [2] 1% | inhibition [3] -2% | outcome [5] | outcome [6] | outcome [7] | outcome [8]
